# Data taken from PubChem BioAssay AID493203 (National Center for Advancing Translational Sciences (NCATS), 2011).
# Results filed as inconclusive are left out. Active and inactive are the calls of the source. Calls come from the whole dose curve; as a rule, active = well fitted activation curve with a large enough effect; inconclusive = small, poorly fitted or top-dose-only effect; inactive = flat fitted curve, though single readings scatter.
# Test: qHTS Assay for NPC1 Promoter Activators: Initial hit validation from the primary screen;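 note: reporter driven by the mutant form of the NPC1 promoter; % of control where 0% means no effect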
# Details: Huh7 NPC1 promoter-luciferase reporter, luminescence, 24 h; series mostly up to 46.1 µM; activity, positive = activation: at the top concentration
# Text: NIH Chemical Genomics Center [NCGC] NIH Molecular Libraries Probe Production centers Network [MLPCN] MLPCN Grant: MH089375-01A1 Assay Submitter (PI): Yiannis A. Ioannou NCGC Assay Overview: Niemann Pick Type C (NPC) is a rare neurodegenerative lipidosis that is characterized by lipid storage in the endosomal/lysosomal system. Treatment modalities for this devastating disease are currently non-existent due to the severe obstacles associated with accessing the central nervous system with proteins or genes. The majority of mutations causing NPC disease are missense mutations that are distributed throughout the length of the NPC1 protein, with the most prevalent being the I1061T allele. Although NPC1 mutant proteins may be functional, they are typically trapped in the ER due to misfolding. […] We have developed and optimized a cell based luciferase reporter assay in 1536 well format for the identification of up-regulators of the mutant NPC1 promoter. This assay presents data on the validation of hits from the primary screen.
# The NPC1 promoter is cloned in front of the luciferase reporter gene, therefore NPC promoter activation results in luciferase expression. Frozen stock of the NPC1 promoter transfected Huh7 cells were obtained from the laboratory of Dr. Yiannis Ioannou (The Mount Sinai School of Medicine, New York, NY). Cells were propagated and maintained at NCGC in medium containing RPMI-1640 supplemented with 10% FBS, 2mM L-glutamine, and 50ug/ml penicillin/streptomycin. Cells were harvested in and plated for assays in OP-MEM I reduced-serum medium supplemented with 10% FBS. The Amplite luciferase reporter gene assay kit was purchased from ABD Bioquest and prepared/stored according to manufacturers recommendations. qHTS Assay Setup: 1. Dispensed 5ul of Huh7 cells stably expressing NPC1-luciferase at a density of 1500 cells per well 1536-well plates. 2. Incubate cells at 37C, 5% CO2, and 95% humidity for 2 hours. 3. Transferred 23nl per well of compound in DMSO solution. 4. Incubated at 37C, 5% CO2, and 95% humidity for 24 hours. 5. Dispensed 3ul per well of Amplite reagent(ABD Bioquest) per well. 6. Incubate at ambient for 10 minutes. 7. Read using the luminescence protocol on the ViewLux plate reader (Perkin Elmer).
row,Compound,"activity, positive = activation"
1,COc1cccc(CCNCc2ccc(SC)cc2)c1,2.08% (inactive)
2,O=C1c2ccccc2C(=O)N1Cc1nc2ccccc2c(=O)n1-c1cccnc1,-3.22% (inactive)
3,CN1CCc2cc3c(c4c2C1Cc1ccccc1-4)OCO3 (stereo unspecified),-44.2% (inactive)
4,CCC(=NCc1cccnc1)c1c(O)n(-c2ccccc2)c(=O)[nH]c1=O,-5.41% (inactive)
5,Cc1cccn2c(NCC3CCCO3)c(C(C)C)nc12 (stereo unspecified),2.28% (inactive)
6,COc1ccc(C(CC(=O)N2CCC3(CC2)OCCO3)NS(=O)(=O)c2ccc(F)cc2)cc1 (stereo unspecified),0.9% (inactive)
